The source made the active and inactive calls. The calls were made as follows: active = hit-call score of the fitted dose curve at least 0.9, where 1 is the maximum; inactive = score below 0.9.
Legend:
[1] = read-out: Thrombomodulin, THBD (gene 7056); experiment: BSK_CASM3C_Thrombomodulin: BioMAP Diversity Plus: CASM3C Assay for Thrombomodulin Biomarker Activity (AID 2283051); details: primary human coronary artery smooth muscle cells; actives raise or lower the signal;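 also: thrombomodulin protein level measured by ELISA 24 h after dosing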
[2] = read-out: Tissue Factor, F3 (gene 2152); experiment: BSK_CASM3C_TissueFactor: BioMAP Diversity Plus: CASM3C Assay for Tissue Factor Biomarker Activity (AID 2283052); details: primary human coronary artery smooth muscle cells; actives raise or lower the signal;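 also: cell surface tissue factor protein level read by ELISA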
[3] = read-out: Interferon-gamma inducible Protein 10 (IP10), CXCL10 (gene 3627); experiment: BSK_hDFCGF_IP10: BioMAP Diversity Plus: hDFCGF Assay for Interferon-gamma inducible Protein 10 (IP10) Biomarker Activity (AID 2283053); details: primary human foreskin fibroblasts; actives raise or lower the signal
Method in brief: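 ELISA quantification of IP-10 after a 24 h chemical exposure of human dermal foreskin fibroblast primary cultures. Both increases and decreases versus DMSO fitted.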

[4] = read-out: Urokinase-type plasminogen activator receptor (uPAR), PLAUR (gene 5329); experiment: BSK_CASM3C_uPAR: BioMAP Diversity Plus: CASM3C Assay for Urokinase-type plasminogen activator receptor (uPAR) Biomarker Activity (AID 2283054); details: primary human coronary artery smooth muscle cells; actives raise or lower the signal;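 also: cell-surface uPAR protein level quantified by ELISA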
[5] = read-out: Vascular cell adhesion molecule 1 (VCAM1), VCAM1 (gene 7412); experiment: BSK_CASM3C_VCAM1: BioMAP Diversity Plus: CASM3C Assay for Vascular cell adhesion molecule 1 (VCAM1) Biomarker Activity (AID 2283055); details: primary human coronary artery smooth muscle cells; actives raise or lower the signal;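 also: VCAM-1 protein level quantified by ELISA on the cells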
[6] = read-out: Collagen III, COL3A1 (gene 1281); experiment: BSK_hDFCGF_CollagenIII: BioMAP Diversity Plus: hDFCGF Assay for Collagen III Biomarker Activity (AID 2283056); details: primary human foreskin fibroblasts; actives raise or lower the signal
Method in brief: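 Response relative to DMSO, fitted in both directions, reflects ELISA-measured collagen III in human primary skin fibroblasts 24 h after compound addition.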

[7] = read-out: Epidermal growth factor receptor (EGFR), EGFR (gene 1956); experiment: BSK_hDFCGF_EGFR: BioMAP Diversity Plus: hDFCGF Assay for Epidermal growth factor receptor (EGFR) Biomarker Activity (AID 2283057); details: primary human foreskin fibroblasts; actives raise or lower the signal
Method in brief: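 EGFR levels by ELISA in human dermal fibroblast cultures, 24 h post-treatment, fitted bidirectionally versus DMSO. Parallel wells stained with sulforhodamine B to detect overt cytotoxicity.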

[8] = read-out: Interleukin-8 (IL8), CXCL8 (gene 3576); experiment: BSK_hDFCGF_IL8: BioMAP Diversity Plus: hDFCGF Assay for Interleukin-8 (IL8) Biomarker Activity (AID 2283058); details: primary human foreskin fibroblasts; actives raise or lower the signal
Method in brief: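 Fibroblast monolayers (human foreskin, hDFCGF) received test chemical for 24 h before ELISA detection of IL-8; either increases or decreases relative to DMSO count as activity.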

[9] = BSK_hDFCGF_Proliferation: Cell Proliferation Assessment in the BioMAP Diversity Plus: hDFCGF Assay (AID 2283059); details: primary human foreskin fibroblasts;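 also: curves fitted for both rise and fall of signal versus DMSO baseline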
Method in brief: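 Primary human foreskin fibroblasts, sub-confluent; […]; 10% TCA fix, 0.1% SRB stain, A560 total protein. Gain/loss fitted bidirectionally vs DMSO control.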

[10] = read-out: Macrophage colony-stimulating factor (MCSF), CSF1 (gene 1435); experiment: BSK_hDFCGF_MCSF: BioMAP Diversity Plus: hDFCGF Assay for Macrophage colony-stimulating factor (MCSF) Biomarker Activity (AID 2283060); details: primary human foreskin fibroblasts; actives raise or lower the signal
Method in brief: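 fibroblasts (human foreskin, primary), 24 h post-dose; M-CSF by ELISA; bidirectional fit, DMSO = baseline.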

[11] = read-out: TIMP metallopeptidase inhibitor 1 (TIMP1), TIMP1 (gene 7076); experiment: BSK_hDFCGF_TIMP1: BioMAP Diversity Plus: hDFCGF Assay for TIMP metallopeptidase inhibitor 1 (TIMP1) Biomarker Activity (AID 2283062); details: primary human foreskin fibroblasts; actives raise or lower the signal
Method in brief: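 Bidirectional curve fitting against DMSO baseline yielded this endpoint, based on ELISA detection of TIMP-1 in primary human foreskin fibroblasts exposed to compound for 24 h.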

[12] = read-out: Monokine induced gamma interferon (MIG), CXCL9 (gene 4283); experiment: BSK_hDFCGF_MIG: BioMAP Diversity Plus: hDFCGF Assay for Monokine induced gamma interferon (MIG) Biomarker Activity (AID 2283063); details: primary human foreskin fibroblasts; actives raise or lower the signal
Method in brief: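 Endpoint derived by bidirectional fitting relative to DMSO; MIG quantified via ELISA in primary human foreskin fibroblasts harvested 24 h after dosing.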

[13] = read-out: Matrix Metallopeptidase 1 (MMP1), MMP1 (gene 4312); experiment: BSK_hDFCGF_MMP1: BioMAP Diversity Plus: hDFCGF Assay for Matrix Metallopeptidase 1 (MMP1) Biomarker Activity (AID 2283064); details: primary human foreskin fibroblasts; actives raise or lower the signal
Method in brief: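 MMP1 levels quantified by ELISA 24 h after dosing human dermal fibroblast cultures, with parallel SRB total-protein staining for overt cytotoxicity. Data fitted in both directions against DMSO baseline.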

[14] = read-out: Vascular cell adhesion molecule 1 (VCAM1), VCAM1 (gene 7412); experiment: BSK_hDFCGF_VCAM1: BioMAP Diversity Plus: hDFCGF Assay for Vascular cell adhesion molecule 1 (VCAM1) Biomarker Activity (AID 2283065); details: primary human foreskin fibroblasts; actives raise or lower the signal;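 as to AC50: VCAM-1 protein level quantified by ELISA after 24 h chemical exposure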
Method in brief: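 Measured after 24 h chemical treatment of primary human skin fibroblasts, VCAM-1 was detected by ELISA and concentration-response analysed in both directions versus DMSO vehicle.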

[15] = read-out: Plasminogen activator inhibitor-1 (PAI1), SERPINE1 (gene 5054); experiment: BSK_hDFCGF_PAI1: BioMAP Diversity Plus: hDFCGF Assay for Plasminogen activator inhibitor-1 (PAI1) Biomarker Activity (AID 2283066); details: primary human foreskin fibroblasts; actives raise or lower the signal
Method in brief: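 PAI-1 levels in human dermal foreskin fibroblasts were quantified by ELISA 24 h after dosing, with gain or loss analysed against DMSO. Overt cytotoxicity was checked by sulforhodamine B total-protein staining in parallel cultures.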

[16] = read-out: Intercellular Adhesion Molecule 1 (ICAM1), ICAM1 (gene 3383); experiment: BSK_KF3CT_ICAM1: BioMAP Diversity Plus: KF3CT Assay for Intercellular Adhesion Molecule 1 (ICAM1) Biomarker Activity (AID 2283067); details: primary human keratinocytes with fibroblasts; actives raise or lower the signal
Method in brief: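 Bidirectional curve fitting against a DMSO baseline was applied to ICAM-1 ELISA signal from primary human skin co-cultures harvested 24 h after treatment, with SRB staining of parallel wells for overt cytotoxicity.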

[17] = read-out: Interferon-gamma inducible Protein 10 (IP10), CXCL10 (gene 3627); experiment: BSK_KF3CT_IP10: BioMAP Diversity Plus: KF3CT Assay for Interferon-gamma inducible Protein 10 (IP10) Biomarker Activity (AID 2283068); details: primary human keratinocytes with fibroblasts; actives raise or lower the signal
Method in brief: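 In a primary skin co-culture of keratinocytes and fibroblasts, IP-10 is quantified by ELISA at 24 h after dosing. SRB staining of parallel wells monitors overt toxicity. Curves are fitted both directions against DMSO.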

[18] = BSK_KF3CT_SRB: Viability Assessment in the BioMAP Diversity Plus: KF3CT Assay (AID 2283069); details: primary human keratinocytes with fibroblasts
Method in brief: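 Cytotoxicity was gauged by SRB staining (0.1% SRB, 10% TCA fixation, 560 nm) of parallel cultures at 24 h. The cells were primary human skin keratinocytes co-cultured with fibroblasts, and activity was fitted in both directions against DMSO.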

[19] = read-out: Interleukin-1 alpha (IL1a), IL1A (gene 3552); experiment: BSK_KF3CT_IL1a: BioMAP Diversity Plus: KF3CT Assay for Interleukin-1 alpha (IL1a) Biomarker Activity (AID 2283070); details: primary human keratinocytes with fibroblasts; actives raise or lower the signal
Method in brief: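 IL-1a was detected by ELISA 24 h after chemical treatment of a co-culture of human skin keratinocytes and foreskin fibroblasts. Gain or loss of signal was fitted against the DMSO baseline.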

Measured: AC50

CC[C@H](NC(=O)c1cc(F)ccc1NS(=O)(=O)c1cccc2cccnc12)c1ccccc1
inactive: [2] | [3] | [4] | [5] | [7] | [8] | [10] | [11] | [12] | [13] | [14] | [15] | [16] | [17] | [18] | [19]
active: [1] 10.8 µM | [6] 8.58 µM | [9] 21.5 µM

CCCCCc1ccc(N)cc1
inactive: [1] | [2] | [4] | [5] | [6] | [8] | [10] | [11] | [12] | [13] | [14] | [15] | [16] | [19]
active: [3] 20 µM | [7] 0.0546 µM | [9] 9.38 µM | [17] 22 µM | [18] 24.4 µM

NC(=O)c1nc(-c2cccc(-c3cc(F)ccc3OCC(F)(F)C(F)(F)F)c2)n[nH]1
inactive: [1] | [2] | [5] | [7]
active: [3] 35 µM | [4] 32 µM | [6] 17.7 µM | [8] 39.3 µM | [9] 31.1 µM | [10] 44 µM | [11] 35.5 µM | [12] 35 µM | [13] 39.5 µM | [14] 35.1 µM | [15] 32.8 µM | [16] 35.2 µM | [17] 39.3 µM | [18] 37 µM

Clc1ccccc1C(c1ccccc1)(c1ccccc1)n1ccnc1
active: [1] 4.88 µM | [2] 20 µM | [3] 9.81 µM | [4] 28.4 µM | [5] 31.9 µM | [6] 5.5 µM | [8] 9.77 µM | [9] 5.53 µM | [10] 5.68 µM | [11] 9.85 µM | [12] 8.88 µM | [13] 7.77 µM | [14] 8.14 µM | [15] 5.57 µM | [16] 11.5 µM | [17] 8.61 µM | [18] 5.3 µM | [19] 10.4 µM
inactive: [7]

CN(C[C@@H](CC[N+]12CCC(C3CCCCC3)(CC1)CC2)c1ccc(Cl)c(Cl)c1)C(=O)c1cc(C(F)(F)F)cc(C(F)(F)F)c1
inactive: [1]
active: [2] 20 µM | [3] 6.46 µM | [4] 13 µM | [5] 14.3 µM | [6] 7.21 µM | [7] 5.37 µM | [8] 9.76 µM | [9] 5.55 µM | [10] 7.28 µM | [11] 7.05 µM | [12] 10.3 µM | [13] 7.58 µM | [14] 7.41 µM | [15] 5.56 µM | [16] 12.3 µM | [17] 7.78 µM | [18] 6.58 µM

COc1ccc2cc(S(=O)(=O)N[C@H](CC(=O)N[C@H](Cc3ccc(CN4[C@H](C)CCC[C@@H]4C)cc3)C(=O)N(C)C(C)C)c3ccc4c(c3)OCO4)ccc2c1
inactive: [2] | [4] | [5] | [7] | [8] | [16] | [19]
active: [1] 7.64 µM | [3] 30.4 µM | [6] 2.07 µM | [9] 9.97 µM | [10] 19.1 µM | [11] 37.4 µM | [12] 33.3 µM | [13] 31.5 µM | [14] 32.1 µM | [15] 26 µM | [17] 29.3 µM | [18] 31.7 µM

CCCCCCCC[Si](OCC)(OCC)OCC
active: [6] 20 µM | [9] 28.3 µM | [17] 37.5 µM
inactive: [1] | [2] | [3] | [4] | [7] | [8] | [10] | [11] | [12] | [13] | [14] | [15] | [16] | [18]

Source: PubChem BioAssay (EPA / NIEHS)
